Test results from PubChem BioAssay AID1159580 (chemical genetic matrix, 2015).
Several values for one entry are separate records, joined by “and”; a condition that tells them apart may be missing. Identical values can stand only once. About 2,000 (36%) of roughly 5,500 compounds were called active. Not shown: some 18% with an inconclusive outcome. Rule as the data show it: active = normalized growth mostly below about 0.91 (no sharp cut-off); inconclusive = no clear call, values can overlap the other calls; inactive = mostly above about 0.92. Some of the results follow.

Assay: chemical genetic growth profiling, strain panel (AID 1159580);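 also: tested at 20 µM; growth read once vehicle control cultures reached saturation at 30 °C; 1 = growth at the plate median or of vehicle wells; lower values mean less growth of the strain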
Details: growth OD

Measured: normalized growth

CC(=O)N1CCCC1C(=O)O (configuration not stated)
inactive: S. cerevisiae deletion strains, locus YAL013W, strain DEP1, stronger effect = lower value 1.01 | S. cerevisiae deletion strains, locus YBR021W, strain FUR4, stronger effect = lower value 0.977 | S. cerevisiae deletion strains, locus YBR229C, strain ROT2, stronger effect = lower value 1.01 | S. cerevisiae deletion strains, locus YCL029C, strain bik1, stronger effect = lower value 1.03 | S. cerevisiae deletion strains, locus YDL035C, strain GPR1, stronger effect = lower value 1.02 | S. cerevisiae deletion strains, locus YDL074C, strain BRE1, stronger effect = lower value 1.02 | S. cerevisiae deletion strains, locus YDL101C, strain DUN1, stronger effect = lower value 1.01 | S. cerevisiae deletion strains, locus YDL134C, strain PPH21, stronger effect = lower value 1.01 | S. cerevisiae deletion strains, locus YDL185W, strain tfp1, stronger effect = lower value 1.02 | S. cerevisiae deletion strains, locus YDL192W, strain arf1, stronger effect = lower value 1.03 | S. cerevisiae deletion strains, locus YDR101C, strain arx1, stronger effect = lower value 1.02 | S. cerevisiae deletion strains, locus YDR150W, strain NUM1, stronger effect = lower value 1.01 | S. cerevisiae deletion strains, locus YDR162C, strain NBP2, stronger effect = lower value 1.01 | S. cerevisiae deletion strains, locus YDR318W, strain mcm21, stronger effect = lower value 1.02 | S. cerevisiae deletion strains, locus YDR388W, stronger effect = lower value 1.02 | S. cerevisiae deletion strains, locus YDR502C, strain sam2, stronger effect = lower value 1.02 | S. cerevisiae deletion strains, locus YEL061C, strain CIN8, stronger effect = lower value 1.01 | S. cerevisiae deletion strains, locus YER110C, stronger effect = lower value 1.03 | S. cerevisiae deletion strains, locus YER155C, strain BEM2, stronger effect = lower value 1 | S. cerevisiae deletion strains, locus YER167W, strain BCK2, stronger effect = lower value 1.01 | S. cerevisiae deletion strains, locus YGL078C, strain dbp3, stronger effect = lower value 1.02 | S. cerevisiae deletion strains, locus YGL086W, strain mad1, stronger effect = lower value 1.01 | S. cerevisiae deletion strains, locus YGL248W, strain PDE1, stronger effect = lower value 1.01 | S. cerevisiae deletion strains, locus YGR078C, strain PAC10, stronger effect = lower value 1 | S. cerevisiae deletion strains, locus YGR135W, strain pre9, stronger effect = lower value 1.02 | S. cerevisiae deletion strains, locus YGR229C, strain SMI1, stronger effect = lower value 0.99 | S. cerevisiae deletion strains, locus YGR252W, strain gcn5, stronger effect = lower value 1.03 | S. cerevisiae deletion strains, locus YHR030C, strain SLT2, stronger effect = lower value 1.01 and 0.953 | S. cerevisiae deletion strains, locus YHR079C, strain IRE1 (second series), stronger effect = lower value 1.02 | S. cerevisiae deletion strains, locus YHR079C, strain IRE1, stronger effect = lower value 0.975 | S. cerevisiae deletion strains, locus YHR094C, strain hxt1, stronger effect = lower value 1.02 | S. cerevisiae deletion strains, locus YHR129C, strain ARP1, stronger effect = lower value 1.01 | S. cerevisiae deletion strains, locus YHR200W, strain rpn10, stronger effect = lower value 1.03 | S. cerevisiae deletion strains, locus YIL066C, strain RNR3, stronger effect = lower value 1.02 | S. cerevisiae deletion strains, locus YIL073C, strain SPO22, stronger effect = lower value 1.08 | S. cerevisiae deletion strains, locus YIL125W, strain kgd1, stronger effect = lower value 1.02 | S. cerevisiae deletion strains, locus YIR030C, strain dcg1, stronger effect = lower value 1.02 | S. cerevisiae deletion strains, locus YJL095W, strain BCK1, stronger effect = lower value 1.01 and 0.981 | S. cerevisiae deletion strains, locus YJL134W, strain LCB3, stronger effect = lower value 1.01 | S. cerevisiae deletion strains, locus YJL168C, strain set2, stronger effect = lower value 1.02 | S. cerevisiae deletion strains, locus YJL187C, strain SWE1 (second series), stronger effect = lower value 1.02 | S. cerevisiae deletion strains, locus YJR043C, strain POL32, stronger effect = lower value 0.995 | S. cerevisiae deletion strains, locus YJR066W, strain TOR1, stronger effect = lower value 0.872 | S. cerevisiae deletion strains, locus YJR075W, strain HOC1, stronger effect = lower value 1 | S. cerevisiae deletion strains, locus YKL009W, strain mrt4, stronger effect = lower value 1.02 | S. cerevisiae deletion strains, locus YKL068W, stronger effect = lower value 1.03 | S. cerevisiae deletion strains, locus YKL085W, strain MDH1 (second series), stronger effect = lower value 1.01 | S. cerevisiae deletion strains, locus YKL085W, strain MDH1, stronger effect = lower value 1.01 | S. cerevisiae deletion strains, locus YKL190W, strain CNB1, stronger effect = lower value 1.01 | S. cerevisiae deletion strains, locus YKR001C, strain vps1, stronger effect = lower value 1.02 | S. cerevisiae deletion strains, locus YLR039C, strain RIC1, stronger effect = lower value 1.03 | S. cerevisiae deletion strains, locus YLR058C, strain SHM2, stronger effect = lower value 1.01 | S. cerevisiae deletion strains, locus YLR102C, strain apc9, stronger effect = lower value 1.02 | S. cerevisiae deletion strains, locus YLR113W, strain HOG1, stronger effect = lower value 1.01 | S. cerevisiae deletion strains, locus YLR262C, strain YPT6, stronger effect = lower value 1.05 | S. cerevisiae deletion strains, locus YLR268W, strain sec22, stronger effect = lower value 1.03 | S. cerevisiae deletion strains, locus YLR330W, strain CHS5, stronger effect = lower value 1.01 | S. cerevisiae deletion strains, locus YLR342W, strain FKS1 (second series), stronger effect = lower value 0.987 | S. cerevisiae deletion strains, locus YLR371W, strain rom2, stronger effect = lower value 1.01 | S. cerevisiae deletion strains, locus YLR418C, strain cdc73, stronger effect = lower value 1.04 | S. cerevisiae deletion strains, locus YML016C, strain PPZ1, stronger effect = lower value 1.01 | S. cerevisiae deletion strains, locus YML032C, strain rad52, stronger effect = lower value 1.02 | S. cerevisiae deletion strains, locus YML124C, strain tub3, stronger effect = lower value 1.03 | S. cerevisiae deletion strains, locus YMR078C, strain ctf18, stronger effect = lower value 1.04 | S. cerevisiae deletion strains, locus YMR223W, strain ubp8, stronger effect = lower value 1.01 | S. cerevisiae deletion strains, locus YMR263W, strain SAP30, stronger effect = lower value 1 | S. cerevisiae deletion strains, locus YMR307W, strain GAS1, stronger effect = lower value 0.996 | S. cerevisiae deletion strains, locus YNL067W, strain RPL9B, stronger effect = lower value 1 | S. cerevisiae deletion strains, locus YNL128W, strain TEP1, stronger effect = lower value 1.01 | S. cerevisiae deletion strains, locus YNL153C, strain GIM3, stronger effect = lower value 1 | S. cerevisiae deletion strains, locus YNL183C, strain NPR1, stronger effect = lower value 0.883 | S. cerevisiae deletion strains, locus YNL233W, strain BNI4, stronger effect = lower value 1.01 | S. cerevisiae deletion strains, locus YNL250W, strain rad50, stronger effect = lower value 1.02 | S. cerevisiae deletion strains, locus YNL271C, strain bni1, stronger effect = lower value 1.03 | S. cerevisiae deletion strains, locus YNL298W, strain CLA4, stronger effect = lower value 1.04 | S. cerevisiae deletion strains, locus YNL307C, strain MCK1, stronger effect = lower value 1.03 | S. cerevisiae deletion strains, locus YNL322C, strain KRE1, stronger effect = lower value 1.01 | S. cerevisiae deletion strains, locus YNR052C, strain pop2, stronger effect = lower value 1.03 | S. cerevisiae deletion strains, locus YOL006C, strain TOP1, stronger effect = lower value 1.03 | S. cerevisiae deletion strains, locus YOL012C, strain htz1 1.51 | S. cerevisiae deletion strains, locus YOL147C, strain pex11, stronger effect = lower value 1.02 | S. cerevisiae deletion strains, locus YOR061W, strain CKA2, stronger effect = lower value 1.01 | S. cerevisiae deletion strains, locus YOR069W, strain VPS5, stronger effect = lower value 1 | S. cerevisiae deletion strains, locus YOR136W, strain idh2, stronger effect = lower value 1.02 | S. cerevisiae deletion strains, locus YOR144C, strain elg1, stronger effect = lower value 1.02 | S. cerevisiae deletion strains, locus YOR184W, strain ser1, stronger effect = lower value 1.03 | S. cerevisiae deletion strains, locus YOR231W, strain MKK1, stronger effect = lower value 0.979 | S. cerevisiae deletion strains, locus YOR316C, strain cot1, stronger effect = lower value 1.02 | S. cerevisiae deletion strains, locus YPL055C, strain LGE1, stronger effect = lower value 1 | S. cerevisiae deletion strains, locus YPL241C, strain CIN2, stronger effect = lower value 1.01 | S. cerevisiae deletion strains, locus YPL256C, strain CLN2, stronger effect = lower value 0.941 | S. cerevisiae deletion strains, locus YPR119W, strain clb2, stronger effect = lower value 1.02 | S. cerevisiae deletion strains, locus YPR141C, strain kar3, stronger effect = lower value 1.03 | S. cerevisiae deletion strains, locus YPR163C, strain tif3, stronger effect = lower value 1.02 | S. cerevisiae deletion strains, locus YPR167C, strain met16, stronger effect = lower value 1.01 | S. cerevisiae deletion strains, strain wtn01, stronger effect = lower value 1.02 | S. cerevisiae strains, strain wild type, stronger effect = lower value 1
